{"source": "ChEMBL document CHEMBL1157539", "about": "“Thousands of chemical starting points for antimalarial lead identification” (Nature, 2010)", "data": [{"tested_on": "Plasmodium falciparum", "experiment": "GSK_TCMDC: Inhibition of Plasmodium falciparum 3D7 in whole red blood cells, using parasite LDH activity as an index of growth. Test compounds present at 2uM", "format": "functional", "units": {"Inhibition": "%"}, "values": [{"smiles": "COc1cc2nc(N(C)C)nc(Nc3ccc4c(cnn4Cc4ccccc4)c3)c2cc1OC", "Inhibition": 100}, {"smiles": "Cl.O=C(/C=C/c1ccc(F)cc1)NC1CCC(CCN2CCc3ccccc3CC2)CC1", "note": "(stereo unspecified)", "Inhibition": 91}, {"smiles": "Cn1ncc2ccc(Nc3nccc(-c4ccc5c(c4)c(N)nn5C)n3)cc21", "Inhibition": 99}, {"smiles": "Oc1cc(NCc2ccccc2NCc2ccc(Cl)c(Cl)c2)nc2ccccc12", "Inhibition": 93}, {"smiles": "COc1cc2c(cc1NC(=O)CN1CCN(C(=O)c3ccco3)CC1)oc1ccccc12", "Inhibition": 96}, {"smiles": "O=C(Nc1cccc(CN2CCCN(Cc3ccc(O)cc3)CC2)c1)c1cccc(Cl)c1.O=C(O)C(F)(F)F", "Inhibition": 96}, {"smiles": "COc1ccc(CCC(C)(C)NCC(O)c2cccc(C(F)(F)F)c2)cc1", "note": "(stereo unspecified)", "Inhibition": 99}, {"smiles": "Oc1ccc2ccccc2c1CNCC1CCCCC1", "Inhibition": 98}, {"smiles": "CC1CN(c2cnn(Cc3ccc(NC(=O)Nc4ccc(-c5ccccc5)cc4)cc3)c(=O)c2Cl)CC(C)N1.O=C(O)C(F)(F)F", "note": "(stereo unspecified)", "Inhibition": 100}, {"smiles": "O=C(Nc1cccc(CN2CCN(C(=O)c3cccc(Cl)c3)CC2)c1)c1ccco1.O=C(O)C(F)(F)F", "Inhibition": 96}, {"smiles": "CCSc1ccccc1COc1c(C)nc(N)nc1N.Cl", "Inhibition": 93}, {"smiles": "CC(C)(C)c1ccc(CN2CCC(CNC(=O)c3cc(-c4ccccc4Cl)cs3)C2)cc1.O=C(O)C(F)(F)F", "note": "(stereo unspecified)", "Inhibition": 100}, {"smiles": "Cn1c(NC(=O)c2ccc(CNC(=O)c3ccc(O)c(-c4ccc(Cl)c(Cl)c4)c3)cc2)nc2ccccc21", "Inhibition": 94}, {"smiles": "COC(=O)[C@@H](NC(=O)[C@@H](Nc1ccc(C#N)c2ccccc12)C(C)(C)C)c1ccc(O)cc1", "Inhibition": 100}, {"smiles": "O=C(Nc1ccccc1Cl)N(Cc1cc(Cl)cc(Cl)c1)CC(O)COc1ccc(Cl)c(F)c1", "note": "(stereo unspecified)", "Inhibition": 93}, {"smiles": "O=C(O)c1cccnc1Sc1ccc(Cl)cc1", "Inhibition": 100}, {"smiles": "COc1ccccc1-c1csc(C(=O)NCC2CCN(Cc3ccc(C(C)(C)C)cc3)C2)c1.O=C(O)C(F)(F)F", "note": "(stereo unspecified)", "Inhibition": 93}, {"smiles": "COc1ccc2c(c1)Sc1ccccc1C(N1CCN(CCO)CC1)C2.Cl", "note": "(stereo unspecified)", "Inhibition": 95}, {"smiles": "CCCn1cnc2cc(C(=O)Nc3ccc(-c4cccc(CN(C)C)c4)cc3)ccc2c1=O", "Inhibition": 95}, {"smiles": "Cc1cc(Nc2ccccc2)nc(Nc2ccccc2C)n1.Cl", "Inhibition": 85}, {"smiles": "NCCNS(=O)(=O)c1ccc(-c2ccnc3[nH]c(-c4ccncc4)cc23)cc1.O=C(O)C(F)(F)F", "Inhibition": 96}, {"smiles": "CCC(=O)N[C@@H]1CN[C@@H](C#Cc2cc3c(Nc4ccc(OCc5cccc(F)c5)c(Cl)c4)ncnc3s2)C1", "Inhibition": 82}, {"smiles": "FC(F)(F)c1ccc(NC(=S)N2CCC(CCN3CCC(c4c[nH]c5ccccc45)CC3)CC2)cc1", "Inhibition": 98}, {"smiles": "O=C(NCCCCN1CCC(c2ccc3c(c2OCC2CC2)CCCC3)CC1)c1ccc(NC(=O)c2ccc(Cl)cc2)cc1", "Inhibition": 100}, {"smiles": "Cc1cc(C(=O)Nc2ccc3c(c2)CCN3C2CCN(Cc3cc(F)cc(F)c3F)C2)no1", "note": "(stereo unspecified)", "Inhibition": 95}, {"smiles": "CN(C)C(CNC(=O)c1cc(-c2ccncc2)c(-c2ccc(NC(=O)Nc3cccc(Cl)c3)cc2)o1)c1ccccc1.O=C(O)C(F)(F)F", "note": "(stereo unspecified)", "Inhibition": 100}]}]}
